Consider one sequence from paper PMC7862700, “An all-to-all approach to the identification of sequence-specific readers for epigenetic DNA modifications on cytosine”.

Assay in all cases: DAPPL (digital affinity profiling via proximity ligation, sequencing); 10 mM Tris-HCl pH 7.5, 50 mM NaCl, 1 mM DTT, 4% glycerol, room temperature, 30 min; GST-TFs on glutathione beads, 16-mer random dsDNA library, 0.1% formaldehyde crosslink after washing; high values mean tight binding
The target of one test is T1, FEV (Homo sapiens, UniProt Q99581 1-238).
T1 sequence: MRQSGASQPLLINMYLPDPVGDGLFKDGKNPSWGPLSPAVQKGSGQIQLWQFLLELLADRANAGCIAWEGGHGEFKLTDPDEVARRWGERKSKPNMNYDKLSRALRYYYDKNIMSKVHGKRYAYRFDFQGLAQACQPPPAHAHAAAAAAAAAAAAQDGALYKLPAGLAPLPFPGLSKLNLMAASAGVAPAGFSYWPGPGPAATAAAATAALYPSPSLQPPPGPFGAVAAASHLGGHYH
The following applies: protein: recombinant; tags: N-terminal GST; dsDNA, one strand shown. The method, boiled down: (§1)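 Binding signal is given per hexamer as its read frequency for a factor divided by its frequency in the tag-only sample. GST-fused human transcription factors were expressed in yeast, captured on glutathione beads, barcoded with DNA and pooled with that sample, then incubated with 200 nmole of a 16-mer random double-stranded DNA library in Tris/NaCl/DTT/glycerol buffer for 30 min at room temperature. The pools were then washed, crosslinked, proximity-ligated, amplified by PCR and sequenced on an Illumina NextSeq500.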

The next test addresses ETV5 (Homo sapiens, UniProt P41161 1-510). The settings on record: protein: recombinant; tags: N-terminal GST; dsDNA, one strand shown. A digest of the protocol: as §1
The target of the next test is HSF1 (Homo sapiens, UniProt Q00613 1-529). The following applies: protein: recombinant; tags: N-terminal GST; chain copies: 3; dsDNA, one strand shown. The method, boiled down:
as §1

Another test concerns the target T2, SPIC (Homo sapiens, UniProt Q8N5J4 1-248).
T2 sequence: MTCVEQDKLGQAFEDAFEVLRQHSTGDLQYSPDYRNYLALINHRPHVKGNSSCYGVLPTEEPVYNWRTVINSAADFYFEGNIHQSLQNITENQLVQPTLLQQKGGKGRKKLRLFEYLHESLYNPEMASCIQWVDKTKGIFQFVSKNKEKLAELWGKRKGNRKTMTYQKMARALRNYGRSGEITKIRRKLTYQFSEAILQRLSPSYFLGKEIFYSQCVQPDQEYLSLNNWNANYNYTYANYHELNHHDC
The following applies: protein: recombinant; tags: N-terminal GST; dsDNA, one strand shown. A digest of the protocol:
as §1

Another test concerns the target ELF4 (Homo sapiens, UniProt Q99607 1-663). The settings on record: protein: recombinant; tags: N-terminal GST; dsDNA, one strand shown. A digest of the protocol: as §1
For a further test, the target named is T3, ELK4 (Homo sapiens, UniProt P28324-2 1-405).
T3 sequence: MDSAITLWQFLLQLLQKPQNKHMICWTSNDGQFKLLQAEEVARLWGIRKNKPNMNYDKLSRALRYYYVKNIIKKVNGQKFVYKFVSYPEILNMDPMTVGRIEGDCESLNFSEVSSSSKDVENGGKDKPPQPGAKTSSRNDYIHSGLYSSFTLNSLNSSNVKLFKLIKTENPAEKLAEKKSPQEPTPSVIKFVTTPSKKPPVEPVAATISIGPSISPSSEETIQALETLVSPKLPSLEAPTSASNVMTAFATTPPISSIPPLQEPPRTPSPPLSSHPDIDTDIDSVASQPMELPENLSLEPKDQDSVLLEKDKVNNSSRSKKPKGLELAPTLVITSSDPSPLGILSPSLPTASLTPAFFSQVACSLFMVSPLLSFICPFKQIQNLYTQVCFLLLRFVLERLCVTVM
The following applies: protein: recombinant; tags: N-terminal GST; dsDNA, one strand shown. The method, boiled down:
as §1

The target of another test is T4, ETV2 (Homo sapiens, UniProt O00321 1-342).
T4 sequence: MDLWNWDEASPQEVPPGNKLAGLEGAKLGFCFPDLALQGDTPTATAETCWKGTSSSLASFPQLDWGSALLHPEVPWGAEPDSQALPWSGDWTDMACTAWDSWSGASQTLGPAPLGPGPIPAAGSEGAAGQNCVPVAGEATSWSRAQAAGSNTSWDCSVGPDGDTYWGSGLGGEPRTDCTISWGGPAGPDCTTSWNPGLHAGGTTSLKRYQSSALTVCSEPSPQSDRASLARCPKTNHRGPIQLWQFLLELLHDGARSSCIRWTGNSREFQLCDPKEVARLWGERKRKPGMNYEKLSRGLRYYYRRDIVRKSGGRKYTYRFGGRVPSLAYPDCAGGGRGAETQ
The settings on record: protein: recombinant; tags: N-terminal GST; dsDNA, one strand shown. A digest of the protocol: as §1

The target of the next test is T5, ELF3 (Homo sapiens, UniProt P78545 1-371).
T5 sequence: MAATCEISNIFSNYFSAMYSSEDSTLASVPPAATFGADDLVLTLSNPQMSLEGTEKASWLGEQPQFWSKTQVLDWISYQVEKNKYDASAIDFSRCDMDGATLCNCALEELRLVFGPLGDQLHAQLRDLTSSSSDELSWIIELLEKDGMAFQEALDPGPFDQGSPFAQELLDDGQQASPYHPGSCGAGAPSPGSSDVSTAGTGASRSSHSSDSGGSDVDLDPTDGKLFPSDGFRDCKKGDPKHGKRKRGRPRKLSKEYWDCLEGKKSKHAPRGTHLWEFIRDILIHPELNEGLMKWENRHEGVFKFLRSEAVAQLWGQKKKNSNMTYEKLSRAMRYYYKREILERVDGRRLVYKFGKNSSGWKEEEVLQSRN
The following applies: protein: recombinant; tags: N-terminal GST; dsDNA, one strand shown. A digest of the protocol:
as §1

The next test concerns the target CRX (Homo sapiens, UniProt O43186 1-299). The settings on record: protein: recombinant; tags: N-terminal GST; dsDNA, one strand shown. A digest of the protocol:
as §1

The next test has as its target ETV1 (Homo sapiens, UniProt P50549 1-477). The settings on record: protein: recombinant; tags: N-terminal GST; dsDNA, one strand shown. The method, boiled down: as §1
In another test the target is T6, ERF (Homo sapiens, UniProt P50548 1-548).
T6 sequence: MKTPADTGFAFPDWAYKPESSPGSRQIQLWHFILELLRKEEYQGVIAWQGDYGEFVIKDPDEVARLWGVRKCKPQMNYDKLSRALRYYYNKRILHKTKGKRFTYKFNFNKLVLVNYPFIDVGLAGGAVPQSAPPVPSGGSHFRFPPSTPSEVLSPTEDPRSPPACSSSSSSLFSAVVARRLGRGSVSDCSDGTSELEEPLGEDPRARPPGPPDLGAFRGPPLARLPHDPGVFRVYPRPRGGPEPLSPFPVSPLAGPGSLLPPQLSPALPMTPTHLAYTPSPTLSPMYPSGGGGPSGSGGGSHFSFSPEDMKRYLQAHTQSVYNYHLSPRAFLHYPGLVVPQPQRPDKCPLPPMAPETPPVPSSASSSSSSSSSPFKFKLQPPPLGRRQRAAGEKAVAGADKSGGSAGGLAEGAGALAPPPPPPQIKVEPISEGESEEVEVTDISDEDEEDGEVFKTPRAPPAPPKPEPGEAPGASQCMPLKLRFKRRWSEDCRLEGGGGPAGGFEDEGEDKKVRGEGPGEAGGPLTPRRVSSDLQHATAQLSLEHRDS
The settings on record: protein: recombinant; tags: N-terminal GST; dsDNA, one strand shown. The method, boiled down:
as §1

In the next test the target is T7, ETV3L (Homo sapiens, UniProt Q6ZN32 1-361).
T7 sequence: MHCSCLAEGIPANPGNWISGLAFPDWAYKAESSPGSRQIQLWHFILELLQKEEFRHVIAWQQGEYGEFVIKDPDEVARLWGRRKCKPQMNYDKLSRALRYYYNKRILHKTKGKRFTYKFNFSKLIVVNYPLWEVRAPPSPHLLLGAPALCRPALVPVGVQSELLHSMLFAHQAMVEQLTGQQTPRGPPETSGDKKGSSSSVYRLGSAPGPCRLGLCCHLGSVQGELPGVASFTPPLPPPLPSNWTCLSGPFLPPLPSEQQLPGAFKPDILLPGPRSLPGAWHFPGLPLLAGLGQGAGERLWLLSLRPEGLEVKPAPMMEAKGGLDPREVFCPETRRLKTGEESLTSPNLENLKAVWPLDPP
The following applies: protein: recombinant; tags: N-terminal GST; dsDNA, one strand shown. A digest of the protocol:
as §1

For the next test, the target named is T8, ETS2 (Homo sapiens, UniProt P15036 1-469).
T8 sequence: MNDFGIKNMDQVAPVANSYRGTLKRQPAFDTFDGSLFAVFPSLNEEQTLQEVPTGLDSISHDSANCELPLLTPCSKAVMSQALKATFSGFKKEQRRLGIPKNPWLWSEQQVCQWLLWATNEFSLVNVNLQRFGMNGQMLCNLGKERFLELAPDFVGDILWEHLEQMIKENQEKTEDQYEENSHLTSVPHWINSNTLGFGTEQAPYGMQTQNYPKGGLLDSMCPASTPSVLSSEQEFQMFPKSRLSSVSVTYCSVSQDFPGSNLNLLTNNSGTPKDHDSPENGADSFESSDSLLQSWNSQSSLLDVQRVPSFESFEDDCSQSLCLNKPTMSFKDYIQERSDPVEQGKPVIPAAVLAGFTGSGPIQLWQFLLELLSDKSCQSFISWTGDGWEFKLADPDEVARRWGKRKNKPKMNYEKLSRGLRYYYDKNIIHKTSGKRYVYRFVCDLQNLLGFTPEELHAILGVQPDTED
The following applies: protein: recombinant; tags: N-terminal GST; dsDNA, one strand shown. The method, boiled down: as §1

The target in a further test is T9, SPDEF (Homo sapiens, UniProt O95238 1-335).
T9 sequence: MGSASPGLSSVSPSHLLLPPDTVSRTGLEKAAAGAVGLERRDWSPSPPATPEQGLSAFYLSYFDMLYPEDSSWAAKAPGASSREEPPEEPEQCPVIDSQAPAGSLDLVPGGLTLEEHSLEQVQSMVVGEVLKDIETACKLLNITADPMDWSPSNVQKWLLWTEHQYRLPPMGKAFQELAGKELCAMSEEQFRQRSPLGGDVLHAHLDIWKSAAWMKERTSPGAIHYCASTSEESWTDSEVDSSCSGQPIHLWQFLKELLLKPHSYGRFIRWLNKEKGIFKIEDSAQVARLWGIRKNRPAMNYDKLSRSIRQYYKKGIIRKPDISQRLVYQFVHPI
The settings on record: protein: recombinant; tags: N-terminal GST; dsDNA, one strand shown. A digest of the protocol: as §1

The target of a further test is T10, ETV7 (Homo sapiens, UniProt Q9Y603 1-341).
T10 sequence: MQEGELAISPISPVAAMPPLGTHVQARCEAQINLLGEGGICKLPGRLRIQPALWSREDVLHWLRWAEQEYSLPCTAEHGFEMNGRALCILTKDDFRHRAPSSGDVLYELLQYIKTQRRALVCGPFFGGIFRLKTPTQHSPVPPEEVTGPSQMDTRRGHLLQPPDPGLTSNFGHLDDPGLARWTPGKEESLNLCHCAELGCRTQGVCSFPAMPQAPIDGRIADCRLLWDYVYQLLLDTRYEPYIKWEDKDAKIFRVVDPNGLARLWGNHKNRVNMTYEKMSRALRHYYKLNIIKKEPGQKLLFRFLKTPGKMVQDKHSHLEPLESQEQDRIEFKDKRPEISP
The following applies: protein: recombinant; tags: N-terminal GST; dsDNA, one strand shown. A digest of the protocol:
as §1

A further test deals with T11, ELF5 (Homo sapiens, UniProt Q9UKW6-2 1-255).
T11 sequence: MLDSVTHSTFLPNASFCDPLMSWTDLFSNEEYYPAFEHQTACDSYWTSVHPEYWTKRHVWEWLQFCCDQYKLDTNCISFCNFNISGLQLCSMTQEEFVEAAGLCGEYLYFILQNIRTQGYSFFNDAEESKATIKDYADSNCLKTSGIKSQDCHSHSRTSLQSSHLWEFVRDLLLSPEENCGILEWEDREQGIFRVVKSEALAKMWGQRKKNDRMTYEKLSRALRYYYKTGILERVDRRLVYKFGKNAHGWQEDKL
The following applies: protein: recombinant; tags: N-terminal GST; dsDNA, one strand shown. A digest of the protocol:
as §1

The next test addresses T12, ETV3 (Homo sapiens, UniProt P41162-2 1-143).
T12 sequence: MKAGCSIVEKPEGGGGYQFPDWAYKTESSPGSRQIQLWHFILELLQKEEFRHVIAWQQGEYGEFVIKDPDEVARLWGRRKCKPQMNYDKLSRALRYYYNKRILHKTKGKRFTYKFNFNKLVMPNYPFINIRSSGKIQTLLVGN
The following applies: protein: recombinant; tags: N-terminal GST; dsDNA, one strand shown. The method, boiled down: as §1

In another test the target is ETV6 (Homo sapiens, UniProt P41212 1-452). The following applies: protein: recombinant; tags: N-terminal GST; dsDNA, one strand shown. The method, boiled down: as §1
Sequence of ETV6 (P41212 whole entry): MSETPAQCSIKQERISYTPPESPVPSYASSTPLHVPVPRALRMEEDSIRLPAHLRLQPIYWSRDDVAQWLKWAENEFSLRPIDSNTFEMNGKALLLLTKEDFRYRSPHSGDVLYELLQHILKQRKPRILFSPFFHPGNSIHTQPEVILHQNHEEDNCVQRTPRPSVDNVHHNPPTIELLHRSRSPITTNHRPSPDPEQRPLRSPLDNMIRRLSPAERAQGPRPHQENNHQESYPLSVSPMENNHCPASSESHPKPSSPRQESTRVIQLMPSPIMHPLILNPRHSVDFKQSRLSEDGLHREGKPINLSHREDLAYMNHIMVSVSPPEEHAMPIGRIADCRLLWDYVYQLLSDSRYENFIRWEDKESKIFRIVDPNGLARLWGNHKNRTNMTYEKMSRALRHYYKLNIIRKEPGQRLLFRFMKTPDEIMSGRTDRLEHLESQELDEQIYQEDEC

Sequence of ETV1 (P50549 whole entry): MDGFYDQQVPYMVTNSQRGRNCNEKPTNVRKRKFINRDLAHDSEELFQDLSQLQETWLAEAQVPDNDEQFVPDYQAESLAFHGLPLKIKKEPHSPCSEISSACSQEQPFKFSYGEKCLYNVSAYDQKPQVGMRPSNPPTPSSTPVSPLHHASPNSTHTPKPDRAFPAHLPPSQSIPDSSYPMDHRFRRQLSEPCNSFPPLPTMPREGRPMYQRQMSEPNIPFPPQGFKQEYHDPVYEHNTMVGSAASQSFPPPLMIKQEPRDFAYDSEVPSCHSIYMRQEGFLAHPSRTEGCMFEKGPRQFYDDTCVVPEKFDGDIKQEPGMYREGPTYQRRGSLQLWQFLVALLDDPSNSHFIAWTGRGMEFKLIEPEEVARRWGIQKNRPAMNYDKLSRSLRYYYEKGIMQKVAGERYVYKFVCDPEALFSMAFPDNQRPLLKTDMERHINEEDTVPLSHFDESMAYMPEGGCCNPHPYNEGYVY
Sequence of CRX (O43186 whole entry): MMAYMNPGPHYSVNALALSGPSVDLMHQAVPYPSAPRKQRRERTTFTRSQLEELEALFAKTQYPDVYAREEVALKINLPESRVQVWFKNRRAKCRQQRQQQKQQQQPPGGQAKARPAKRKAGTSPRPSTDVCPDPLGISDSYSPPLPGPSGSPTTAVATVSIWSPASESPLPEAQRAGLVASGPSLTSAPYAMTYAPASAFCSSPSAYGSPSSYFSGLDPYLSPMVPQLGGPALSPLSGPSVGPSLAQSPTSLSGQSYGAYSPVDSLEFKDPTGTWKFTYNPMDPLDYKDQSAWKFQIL
Sequence of ELF4 (Q99607 whole entry): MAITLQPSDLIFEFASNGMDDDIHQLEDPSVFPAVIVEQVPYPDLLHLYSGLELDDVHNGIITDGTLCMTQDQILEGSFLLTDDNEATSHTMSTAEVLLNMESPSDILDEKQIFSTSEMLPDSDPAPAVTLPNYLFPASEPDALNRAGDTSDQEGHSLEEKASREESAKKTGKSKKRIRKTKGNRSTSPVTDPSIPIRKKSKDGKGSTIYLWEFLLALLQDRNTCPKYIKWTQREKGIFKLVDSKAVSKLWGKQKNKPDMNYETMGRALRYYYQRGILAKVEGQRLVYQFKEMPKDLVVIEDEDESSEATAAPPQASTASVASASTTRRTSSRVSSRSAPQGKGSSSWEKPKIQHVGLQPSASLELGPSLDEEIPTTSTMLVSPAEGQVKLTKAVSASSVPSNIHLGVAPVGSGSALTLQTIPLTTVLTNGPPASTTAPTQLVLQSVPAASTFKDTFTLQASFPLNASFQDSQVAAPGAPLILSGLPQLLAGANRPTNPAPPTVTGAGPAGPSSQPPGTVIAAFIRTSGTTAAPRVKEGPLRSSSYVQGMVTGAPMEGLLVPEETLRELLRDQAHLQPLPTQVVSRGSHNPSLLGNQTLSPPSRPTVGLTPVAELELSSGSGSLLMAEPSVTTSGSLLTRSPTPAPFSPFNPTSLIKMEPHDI
Sequence of HSF1 (Q00613 whole entry): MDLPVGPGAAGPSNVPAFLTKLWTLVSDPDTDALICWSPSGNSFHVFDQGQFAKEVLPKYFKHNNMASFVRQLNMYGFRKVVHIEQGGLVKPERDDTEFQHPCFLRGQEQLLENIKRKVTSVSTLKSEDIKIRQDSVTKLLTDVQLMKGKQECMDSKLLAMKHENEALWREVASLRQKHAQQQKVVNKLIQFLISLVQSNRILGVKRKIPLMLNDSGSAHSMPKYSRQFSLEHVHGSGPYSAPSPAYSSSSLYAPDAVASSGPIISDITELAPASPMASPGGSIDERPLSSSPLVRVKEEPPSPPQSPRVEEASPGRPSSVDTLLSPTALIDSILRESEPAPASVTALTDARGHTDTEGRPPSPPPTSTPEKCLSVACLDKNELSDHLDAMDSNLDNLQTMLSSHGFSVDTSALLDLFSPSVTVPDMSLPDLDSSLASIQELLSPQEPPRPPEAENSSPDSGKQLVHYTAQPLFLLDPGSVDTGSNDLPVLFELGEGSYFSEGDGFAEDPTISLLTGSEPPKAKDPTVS
Sequence of ETV5 (P41161 whole entry): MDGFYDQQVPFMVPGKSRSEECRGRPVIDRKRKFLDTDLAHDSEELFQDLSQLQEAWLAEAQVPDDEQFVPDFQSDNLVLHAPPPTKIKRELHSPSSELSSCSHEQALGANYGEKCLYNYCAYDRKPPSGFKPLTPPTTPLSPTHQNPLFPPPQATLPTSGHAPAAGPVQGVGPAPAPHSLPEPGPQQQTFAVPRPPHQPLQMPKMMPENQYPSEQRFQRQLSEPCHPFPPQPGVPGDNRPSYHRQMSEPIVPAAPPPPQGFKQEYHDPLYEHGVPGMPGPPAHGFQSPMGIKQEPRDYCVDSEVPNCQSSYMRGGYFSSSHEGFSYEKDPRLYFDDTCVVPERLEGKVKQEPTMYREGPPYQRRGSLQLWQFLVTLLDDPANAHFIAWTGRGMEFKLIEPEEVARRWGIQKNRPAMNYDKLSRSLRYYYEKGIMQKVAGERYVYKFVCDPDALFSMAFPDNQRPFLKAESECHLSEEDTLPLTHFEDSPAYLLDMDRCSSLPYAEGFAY

Take CACTAA: the binding signal with FEV is 1.12 fold enrichment (6-mer frequency, TF over GST control); with ETV5, 1.13 fold enrichment (6-mer frequency, TF over GST control); in the test with HSF1, 1.29 fold enrichment (6-mer frequency, TF over GST control); with SPIC it was 1.25 fold enrichment (6-mer frequency, TF over GST control); with ELF4, 1.2 fold enrichment (6-mer frequency, TF over GST control); with ELK4, 1.2 fold enrichment (6-mer frequency, TF over GST control). Moreover, the binding signal in the test with ETV2 was 1.2 fold enrichment (6-mer frequency, TF over GST control); with ELF3, 1.3 fold enrichment (6-mer frequency, TF over GST control); with CRX it was 1.67 fold enrichment (6-mer frequency, TF over GST control); in the test with ETV1, 1.12 fold enrichment (6-mer frequency, TF over GST control); with ERF, 1.21 fold enrichment (6-mer frequency, TF over GST control); in the test with ETV3L, 1.28 fold enrichment (6-mer frequency, TF over GST control). The binding signal is 1.18 fold enrichment (6-mer frequency, TF over GST control) with ETS2; 1.15 fold enrichment (6-mer frequency, TF over GST control) in the test with SPDEF; 1.19 fold enrichment (6-mer frequency, TF over GST control) with ETV7; 1.14 fold enrichment (6-mer frequency, TF over GST control) with ELF5; 1.07 fold enrichment (6-mer frequency, TF over GST control) in the test with ETV3; 1.12 fold enrichment (6-mer frequency, TF over GST control) in the test with ETV6.
